Each structure is given as a SMILES string. Calls of active or inactive are those of the source. Rule for the calls: active = hit-call score of the fitted dose curve at least 0.9, where 1 is the maximum; inactive = score below 0.9.

Read-out in experiment [1]: Interleukin-8 (IL8), CXCL8 (gene 3576)
Briefly: BSK_CASM3C_IL8: BioMAP Diversity Plus: CASM3C Assay for Interleukin-8 (IL8) Biomarker Activity (AID 2283042).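 Note: IL-8 protein level quantified by ELISA.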 The note with it: primary human coronary artery smooth muscle cells; actives raise or lower the signal.

Read-out in experiment [2]: Human Leukocyte Antigen - DR isotype (HLADR), HLA-DRA (gene 3122)
The experiment is described as follows: BSK_CASM3C_HLADR: BioMAP Diversity Plus: CASM3C Assay for Human Leukocyte Antigen - DR isotype (HLADR) Biomarker Activity (AID 2283043).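 Note: cell-surface HLA-DR protein level quantified by ELISA.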 The note with it: primary human coronary artery smooth muscle cells; actives raise or lower the signal.

Read-out in experiment [3]: Macrophage colony-stimulating factor (MCSF), CSF1 (gene 1435)
Briefly: BSK_CASM3C_MCSF: BioMAP Diversity Plus: CASM3C Assay for Macrophage colony-stimulating factor (MCSF) Biomarker Activity (AID 2283044).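 Note: M-CSF protein amount quantified by ELISA after 24 h exposure.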 As to conditions: primary human coronary artery smooth muscle cells; actives raise or lower the signal.

Read-out in experiment [4]: Low-density lipoprotein receptor (LDLR), LDLR (gene 3949)
The experiment is described as follows: BSK_CASM3C_LDLR: BioMAP Diversity Plus: CASM3C Assay for Low-density lipoprotein receptor (LDLR) Biomarker Activity (AID 2283045).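 Note: LDLR protein level on the cell surface quantified by ELISA.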 The note with it: primary human coronary artery smooth muscle cells; actives raise or lower the signal.

Read-out in experiment [5]: Monocyte Chemoattractant Protein-1 (MCP1), CCL2 (gene 6347)
Briefly: BSK_CASM3C_MCP1: BioMAP Diversity Plus: CASM3C Assay for Monocyte Chemoattractant Protein-1 (MCP1) Biomarker Activity (AID 2283046).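 Note: MCP-1 level quantified by ELISA 24 h after dosing.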 The note with it: primary human coronary artery smooth muscle cells; actives raise or lower the signal.

The nature of experiment [6]: BSK_CASM3C_Proliferation: Cell Proliferation Assessment in the BioMAP Diversity Plus: CASM3C Assay (AID 2283047).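 Note: sulforhodamine B total protein stain as relative cell number at 560 nm; sub-confluent cells exposed 48 h before staining; fitted both ways against DMSO so gain or loss of cell number.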 As to conditions: primary human coronary artery smooth muscle cells.
Read-out in experiment [7]: Monokine induced gamma interferon (MIG), CXCL9 (gene 4283)
Briefly: BSK_CASM3C_MIG: BioMAP Diversity Plus: CASM3C Assay for Monokine induced gamma interferon (MIG) Biomarker Activity (AID 2283048).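 Note: MIG protein level measured by ELISA.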 As to conditions: primary human coronary artery smooth muscle cells; actives raise or lower the signal.

Read-out in experiment [8]: serum amyloid A (SAA), SAA1 (gene 6288)
Briefly: BSK_CASM3C_SAA: BioMAP Diversity Plus: CASM3C Assay for serum amyloid A (SAA) Biomarker Activity (AID 2283049).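 Note: SAA protein level quantified by ELISA.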 The note with it: primary human coronary artery smooth muscle cells; actives raise or lower the signal.

Experiment [9] can be described thus: BSK_CASM3C_SRB: Viability Assessment in the BioMAP Diversity Plus: CASM3C Assay (AID 2283050).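 Note: cells exposed to compound for 24 h.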 As to conditions: primary human coronary artery smooth muscle cells.
Read-out in experiment [10]: Thrombomodulin, THBD (gene 7056)
Briefly: BSK_CASM3C_Thrombomodulin: BioMAP Diversity Plus: CASM3C Assay for Thrombomodulin Biomarker Activity (AID 2283051).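 Note: thrombomodulin protein level measured by ELISA 24 h after dosing.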 The note with it: primary human coronary artery smooth muscle cells; actives raise or lower the signal.

Read-out in experiment [11]: Tissue Factor, F3 (gene 2152)
Briefly: BSK_CASM3C_TissueFactor: BioMAP Diversity Plus: CASM3C Assay for Tissue Factor Biomarker Activity (AID 2283052).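 Note: cell surface tissue factor protein level read by ELISA.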 The note with it: primary human coronary artery smooth muscle cells; actives raise or lower the signal.

Read-out in experiment [12]: Interferon-gamma inducible Protein 10 (IP10), CXCL10 (gene 3627)
Briefly: BSK_hDFCGF_IP10: BioMAP Diversity Plus: hDFCGF Assay for Interferon-gamma inducible Protein 10 (IP10) Biomarker Activity (AID 2283053). As to conditions: primary human foreskin fibroblasts; actives raise or lower the signal. A digest of the protocol: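 Primary human foreskin fibroblasts exposed to chemicals for 24 h. IP-10 measured by ELISA; changes fitted bidirectionally against DMSO baseline.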

Read-out in experiment [13]: Urokinase-type plasminogen activator receptor (uPAR), PLAUR (gene 5329)
Briefly: BSK_CASM3C_uPAR: BioMAP Diversity Plus: CASM3C Assay for Urokinase-type plasminogen activator receptor (uPAR) Biomarker Activity (AID 2283054).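 Note: cell-surface uPAR protein level quantified by ELISA.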 As to conditions: primary human coronary artery smooth muscle cells; actives raise or lower the signal.

Read-out in experiment [14]: Vascular cell adhesion molecule 1 (VCAM1), VCAM1 (gene 7412)
Briefly: BSK_CASM3C_VCAM1: BioMAP Diversity Plus: CASM3C Assay for Vascular cell adhesion molecule 1 (VCAM1) Biomarker Activity (AID 2283055).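 Note: VCAM-1 protein level quantified by ELISA on the cells.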 As to conditions: primary human coronary artery smooth muscle cells; actives raise or lower the signal.

Read-out in experiment [15]: Collagen III, COL3A1 (gene 1281)
Briefly: BSK_hDFCGF_CollagenIII: BioMAP Diversity Plus: hDFCGF Assay for Collagen III Biomarker Activity (AID 2283056). As to conditions: primary human foreskin fibroblasts; actives raise or lower the signal. The essentials:
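hDFCGF primary human dermal fibroblasts; 24 h chemical exposure; collagen III by ELISA; bidirectional curve fit vs DMSO baseline (gain or loss of signal).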

Read-out in experiment [16]: Epidermal growth factor receptor (EGFR), EGFR (gene 1956)
Briefly: BSK_hDFCGF_EGFR: BioMAP Diversity Plus: hDFCGF Assay for Epidermal growth factor receptor (EGFR) Biomarker Activity (AID 2283057). As to conditions: primary human foreskin fibroblasts; actives raise or lower the signal. The essentials: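 Primary human foreskin fibroblasts (hDFCGF system), sampled 24 h after dosing; EGFR quantified by ELISA. Bidirectional fit relative to DMSO baseline; SRB total-protein staining in parallel cultures for cytotoxicity.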

Read-out in experiment [17]: Interleukin-8 (IL8), CXCL8 (gene 3576)
The experiment is described as follows: BSK_hDFCGF_IL8: BioMAP Diversity Plus: hDFCGF Assay for Interleukin-8 (IL8) Biomarker Activity (AID 2283058). The note with it: primary human foreskin fibroblasts; actives raise or lower the signal. A digest of the protocol:
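ELISA read-out of IL-8 from primary human foreskin fibroblast cultures taken 24 h after dosing; values are bidirectional fits relative to DMSO vehicle.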

The nature of experiment [18]: BSK_hDFCGF_Proliferation: Cell Proliferation Assessment in the BioMAP Diversity Plus: hDFCGF Assay (AID 2283059).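 Note: curves fitted for both rise and fall of signal versus DMSO baseline.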 The note with it: primary human foreskin fibroblasts. A digest of the protocol:
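Sub-confluent human foreskin fibroblast cultures receive test chemical […]. Relative cell number is quantified by sulforhodamine B staining (0.1%, after 10% TCA fixation) at 560 nm, with bidirectional fitting referenced to DMSO.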

Read-out in experiment [19]: Macrophage colony-stimulating factor (MCSF), CSF1 (gene 1435)
Briefly: BSK_hDFCGF_MCSF: BioMAP Diversity Plus: hDFCGF Assay for Macrophage colony-stimulating factor (MCSF) Biomarker Activity (AID 2283060). As to conditions: primary human foreskin fibroblasts; actives raise or lower the signal. A digest of the protocol: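 ELISA read-out of M-CSF in human dermal foreskin fibroblast cultures, 24 h after chemical dosing; gain or loss of signal fitted bidirectionally relative to DMSO baseline.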

A short description of experiment [20]: BSK_hDFCGF_SRB: Viability Assessment in the BioMAP Diversity Plus: hDFCGF Assay (AID 2283061).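 Note: cells exposed to compound for 24 h before the read.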 The note with it: primary human foreskin fibroblasts. A digest of the protocol: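 Primary human foreskin fibroblasts; 24 h post-dose; fixed 10% TCA, stained 0.1% SRB, A560 read; total protein as overt cytotoxicity measure; curves fit bidirectionally vs DMSO control.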

`CC(=O)NC1(c2cccc(F)c2)CCN(CC[C@@]2(c3ccc(Cl)c(Cl)c3)CN(c3ccccc3)C(=O)CO2)CC1`: the outcome in experiment [1], in [3], in [5], in experiment [7], in [8] and in experiment [11] was inactive. The outcome in experiment [14] and in experiment [16] was inactive. Also, the AC50 was 28.2 µM (active) in experiment [2]; 4.58 µM (active) in experiment [4]; 27.3 µM (active) in experiment [6]; 23.8 µM (active) in [9]; 26.1 µM (active) in [10]; 28.2 µM (active) in [12]. Further, the concentration at half-maximal activity (AC50) was 16.6 µM (active) in experiment [13]; 6.66 µM (active) in [15]; 25.9 µM (active) in experiment [17]; 13.4 µM (active) in experiment [18]; 24.5 µM (active) in [19]; 24.5 µM (active) in experiment [20].
On to `Cc1cc(CCN2CCN(c3nsc4ccccc34)CC2)cc2c1NC(=O)CC2(C)C`, for which the AC50 in experiment [1] is 35.4 µM (active); in experiment [2], 28.5 µM (active); in experiment [3], 36.1 µM (active); in experiment [4], 33.4 µM (active); in experiment [5], 37.1 µM (active); in [6] it was 29.8 µM (active). In addition, the concentration at half-maximal activity (AC50) is 37.1 µM (active) in experiment [7]; 31.5 µM (active) in experiment [8]; 36.5 µM (active) in experiment [9]; 33.9 µM (active) in experiment [10]; 29.6 µM (active) in experiment [11]; 11.5 µM (active) in experiment [12]. For the same compound, the AC50 in experiment [13] was 31.1 µM (active); in [14], 29.4 µM (active); in experiment [15], 9.12 µM (active); in experiment [17], 11.3 µM (active); in experiment [18], 7.83 µM (active); in experiment [19], 10.8 µM (active). The AC50 in [20] is 13.4 µM (active). The result in experiment [16] was inactive.
With `CCCCCCCCCCCCCCCS(=O)(=O)Oc1ccccc1`, the outcome in [1], in experiment [2], in experiment [3], in experiment [4], in experiment [5] and in experiment [6] was inactive. The outcome in [7], in experiment [8], in [9], in [10], in experiment [11] and in experiment [12] was inactive. Further, the outcome in experiment [13], in experiment [14], in experiment [15], in experiment [16], in experiment [17] and in experiment [18] was inactive. In addition, in [19], the outcome was inactive.
For the compound `CC[C@H](c1ccc(O)cc1)[C@@H](CC)c1ccc(O)cc1`, the result in [1], in experiment [2], in [3], in [4], in experiment [5] and in experiment [7] was inactive. For the same compound, the result in experiment [8], in experiment [9], in experiment [10], in experiment [11], in experiment [13] and in experiment [16] was inactive. The AC50 in [6] is 20 µM (active); in experiment [12], 24.1 µM (active); in [14], 27.4 µM (active); in experiment [15], 15.1 µM (active); in experiment [17], 37.8 µM (active); in [18], 18.8 µM (active). Moreover, the AC50 in experiment [19] is 29.7 µM (active); in experiment [20], 30.4 µM (active).
With `Nc1cccc2c(N)cccc12`, the outcome in experiment [1], in [2], in experiment [3], in experiment [4], in experiment [5] and in [6] was inactive. The result in [7], in experiment [8], in experiment [9], in experiment [10], in experiment [11] and in experiment [13] was inactive. Moreover, the result in experiment [14], in experiment [15], in experiment [16] and in experiment [17] was inactive. The values for the AC50 in [12], in [18] and in experiment [19] were 29.1 µM (active), 5.91 µM (active) and 12.9 µM (active), respectively.

A word on the AC50: it is the concentration giving half of the maximal activity seen.
